Assay results as given in PubChem BioAssay AID1159580 (chemical genetic matrix, 2015).
In all, about 5,500 compounds went through this assay and about 2,000 (36%) were called active. About 18% were inconclusive and are not listed. No stated cut-off is given here; in the data, active means normalized growth mostly below about 0.91 (no sharp cut-off); inconclusive means no clear call, values can overlap the other calls; inactive means mostly above about 0.92. The list shows a part of the results.

Assay: chemical genetic growth profiling, strain panel (AID 1159580);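 further: tested at 20 µM; growth read once vehicle control cultures reached saturation at 30 °C; 1 = growth at the plate median or of vehicle wells; lower values mean less growth of the strain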
Details: S. cerevisiae deletion strains, growth OD

Measured: normalized growth

C#CCN1C(C)=C(C(=O)OC)C(c2cccc([N+](=O)[O-])c2)C(C(=O)OCC)=C1C (stereo not given)
inactive: locus YAL013W, strain DEP1, active compounds read low 1.01 | locus YAL040C, strain CLN3, active compounds read low 0.971 | locus YCL061C, strain MRC1 (second series), active compounds read low 1 | locus YDR363W, strain ESC2, active compounds read low 1.01 | locus YER002W, strain NOP16, active compounds read low 1.02 | locus YGR078C, strain PAC10, active compounds read low 0.996 | locus YMR263W, strain SAP30, active compounds read low 1.02 | locus YMR307W, strain GAS1, active compounds read low 0.998 | locus YNL128W, strain TEP1, active compounds read low 1.03 | locus YNL153C, strain GIM3, active compounds read low 0.988 | locus YNL175C, strain NOP13, active compounds read low 1.04 | locus YNL197C, strain WHI3, active compounds read low 1.03 | locus YNL224C, strain SQS1, active compounds read low 1 | locus YNL322C, strain KRE1, active compounds read low 1 | locus YOR083W, strain WHI5 (second series), active compounds read low 1.04
